A selection: hits, their analogues and other compounds. The true share with any hit is near 12%.
BAZ2B block – blocks human BAZ2B; Q9UIF8; AlphaScreen BAZ2B-H3K14Ac peptide displacement; Potency, µM (doses to about 114 µM), most hits filed as inhibitors; hit rate 4.4% among 360,000; AID 504333; further: nearly all actives have a fitted effect of over 60% in size
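BAZ2B 50 nM plus b-H3(5-23)K14Ac 50 nM, PBS pH 7.4/0.01% Tween-20, 30 min RT; compound added (max 110 uM), 30 min RT; streptavidin donor/Ni-chelate acceptor beads 10 ug/mL final, 20 min dark; AlphaScreen read.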
HP1b binding inh – inhibitors of HP1-beta chromodomain binding to methylated histone tails; Potency, µM (series often up to 114 µM), usual class: inhibitors; hit rate 0.56% among 390,000; AID 540317; P83916; AlphaScreen HP1-beta / biotin-H3K9me3 peptide binding; further: nearly all actives have a fitted effect of over 70% in size
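AlphaScreen: HP1-beta (50 nM) preformed 30 min with biotin-H3(1-18)K9me3 peptide (50 nM) in PBS pH 7.4, 0.01% Tween-20. Compound added for 30 min at RT, then streptavidin donor/nickel chelate acceptor beads (10 ug/mL) for 30 min.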
JMJD2A Tudor – blocks the human JMJD2A Tudor domain. Potency, µM (series often up to 114 µM), hits mostly inhibitors. hit rate 4.4% among 390,000. AlphaScreen JMJD2A-Tudor / H3K4me3 peptide binding. O75164; further: nearly all actives have a fitted effect of over 50% in size
G9a inh – inhibitors of human histone lysine methyltransferase G9a; Q96KQ7; G9a H3K9 monomethylation, AlphaScreen, 2 h; Potency, µM (doses to about 102 µM), hits mostly inhibitors; hit rate 8.8% among 350,000; further: nearly all actives have a fitted effect of over 75% in size
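Compounds were preincubated with 20 nM G9a for 15 min, after which biotinylated H3K9 peptide (500 nM) and SAM (20 uM) started a 2 h room-temperature reaction. Monomethylated product was quantified by antibody-based AlphaScreen chemiluminescence.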
L3MBTL1 inh – blocks human L3MBTL1 | AlphaScreen L3MBTL1–H3K9me1 peptide binding | Potency, µM (titrated, usually from 57.1 µM), hits mostly inhibitors | Q9Y468 | AID 485360 | hit rate 0.66% among 230,000; further: nearly all actives have a fitted effect of over 60% in size
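AlphaScreen proximity signal between nickel-chelate acceptor and streptavidin donor beads (final 10 ug/mL) reports binding of 50 nM L3MBTL1 to 75 nM biotin-H3 K9me1 peptide; complex incubated with compounds 30 min at room temperature; cefsulodin titration as control.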
Sfp PPTase inh – Sfp phosphopantetheinyl transferase inhibition; Biochemical Sfp PPTase activity, qHTS; Potency, µM, hits mostly inhibitors; hit rate 3.5% among 310,000;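 further: the enzyme is Sfp with the accession as filed and its product quenches rhodamine fluorescence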
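With Hepes-Na pH 7.6 buffer containing 10 mM MgCl2, Sfp (15 nM) modified BHQ-2-YbbR (12.5 uM) using rhodamine-CoA (5 uM). Two reads 30 minutes apart at 525/598 nm yielded each well's rate.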
Hits are given with their value; – = inactive; ? = inconclusive; · = no result given; [ ] = dose if it differs, or a comment. The call rests on the fitted dose curve; in most records, active means well fitted curve in the direction sought with a large enough effect; inconclusive means small, poorly fitted or top-dose-only effect, or another doubt; inactive means no such curve, though single readings can be large; an effect the other way counts as inactive or inconclusive.

SMILES	BAZ2B block	HP1b binding inh	JMJD2A Tudor	G9a inh	L3MBTL1 inh	Sfp PPTase inh
CCCC(=O)C1=C(c2cccc(OC)c2)N(C(=O)CCC)n2c(C)nnc2S1	–	–	–	–	·	·
COc1ccc(C/C(C)=N/NS(=O)(=O)c2ccc(Br)cc2)cc1	–	–	–	25µM	·	–
COc1ccc(C)cc1-n1nnc(S(=O)(=O)c2ccc(C)cc2)c1C	–	–	–	–	·	·
COc1ccc(NS(=O)(=O)NC(=O)c2c(C)n(C)c3ccccc23)cc1	–	–	–	39.8µM	·	–
Cc1ccccc1-c1nc(CS(=O)(=O)CC(=O)NCc2cccc(Cl)c2)c(C)o1	–	–	–	–	·	·
CN(C)c1ccc(C(CNS(=O)(=O)c2ccc([N+](=O)[O-])cc2)N2CCOCC2)cc1 (stereo not drawn)	?	–	?	–[0.501 µM]	–	·
c1ccc(CCC2Cc3ccccc3N2)cc1 (stereo not drawn)	?	–	56.2µM	–[0.501 µM]	–	·
COc1ccc(Cl)cc1S(=O)(=O)n1ccnc1C(C)C	–	–	–	50µM	·	–
Cc1cc(C(=O)OCC(=O)N2CCCC2)c2ccccc2n1	–	–	–	–	·	–
Cc1ccc(OC(C)C(=O)Nc2ccccc2C(=O)N2CCN(C)CC2)cc1 (stereo not drawn)	–	–	–	39.8µM	·	–
COc1ccc(Nc2nc(N)nc(CN3CCc4ccccc4C3)n2)cc1	50µM	–	?	?	–	–
Cn1cccc1/C=N/n1c(-c2ccc(Cl)cc2Cl)n[nH]c1=S	45µM	–	79µM	?	–	–
CCOc1ccc(Cc2nccc3cc(OCC)c(OCC)cc23)cc1OCC	·	·	·	–[2.33 µM]	·	–
Oc1c(N=NC(=S)Nc2ccccc2F)c2ccccc2n1Cc1ccccc1	?	?	?	18µM	·	–
CC(=O)Oc1cccc(N2C(=O)C3C4C=CC(C4=C(C)C)C3C2=O)c1 (stereo not drawn)	–	?	?	–[2.33 µM]	·	56µM
COc1cc(Nc2nc3ccccc3c3nnc(C)n23)cc(OC)c1	–	–	–	–	·	·
C#CCOCCOCCOCCNc1nc(N2CCN(C(=O)[C@H](CCC(=O)O)n3cc(CN)nn3)CC2)nc(N2CCN(C(=O)[C@H](CCC(=O)O)n3cc([C@@H](N)[C@H](C)CC)nn3)CC2)n1	·	–	79µM	·	–	·
Cc1cc2c(cc1C)N[C@]1(C[C@H]3CCCC(=O)N4CC[C@@H](C1)[C@@H]34)C(=NC(C)(C)CC(C)(C)C)N2	·	?	22µM	·	·	·
CC(=O)Nc1ccc(NC(=O)Nc2cccc(Cl)c2)cc1	–	–	–	–	·	–
CCn1c(CSc2n[nH]c(N)n2)nc2cc(C(=O)O)ccc21	?	–	?	40µM	–	79µM
COc1ccc(C(=O)c2cn(Cc3ccccc3F)c3cc4c(cc3c2=O)OCO4)cc1	–	–	–	–	·	·
O=C(c1ccc([N+](=O)[O-])s1)N1CCN(c2cccc(Cl)c2)CC1	25µM	?	45µM	22µM	–	–
CCc1ccc(-n2nc(CO)c(C(=O)NCc3ccccc3OC)n2)cc1	–	–	–	–	·	·
Cc1ccc(C)c(CN2CCCNC2=O)c1	?	–	–	45µM	–	50µM
Cc1ccccc1Nc1nnc(-c2ccc(C)c(S(=O)(=O)NCC3CCCO3)c2)c2ccccc12 (stereo not drawn)	–	–	–	?	·	·
SMILES	BAZ2B block	HP1b binding inh	JMJD2A Tudor	G9a inh	L3MBTL1 inh	Sfp PPTase inh
COC(=O)C(CC(C)C)N1CCC(=O)c2ccccc2S1(=O)=O (stereo not drawn)	–	–	–	?	·	–
Cc1cccc(NN=C2c3ccccc3-c3ccccc32)c1	–	–	–	32µM	–	–
O=C(C1=C[C@@H]2[C@H]3C(=O)N(c4ccccc4Cl)C(=O)[C@H]3[C@@H](C(=O)c3ccc(Cl)cc3)N2C=C1)c1ccccc1	–	·	·	8.9µM	–	–
CCN(CC)CCOC(=O)c1ccc(NC(=O)CCCN2C(=O)/C(=C/c3cccs3)SC2=S)cc1	–	?	40µM	·	·	?
O=C(Cn1cc(C(=O)c2ccncc2)c(=O)c2cc(F)ccc21)Nc1ccc(Cl)cc1	–	–	–	–	·	·
CCn1nc(C)c2c(-c3ccccc3)cc(=O)n(C(C)C(=O)NCCc3ccccc3)c21 (stereo not drawn)	–	–	–	–	·	·
COc1ccccc1N(CC(=O)NC(C)(C)C)S(=O)(=O)c1cccs1	–	–	56µM	–	–	–
